Source: PubChem BioAssay

Test system: PRMT1 (protein arginine N-methyltransferase 1)
Test: small molecules binding arginine methyltransferase PRMT1 – biochemical, small-molecule microarray, 635 nm fluorescence, primary screen (AID 1088);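 note: binding of Prmt1 protein to compounds spotted on small-molecule microarray slides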
Conditions: higher = more signal

Row | SMILES | composite z-score
1 | C[C@@H]1CC[C@H]2C(=O)N3[C@@H](CC[C@@H](C)[C@@H]3c3cccc(N4CCOCC4)c3)C(=O)N2[C@H]1c1cccc(N2CCOCC2)c1 | 0.52
2 | O=C1c2ccccc2[C@](Cc2ccccc2I)(C(=O)O)[C@H](c2ccc(CO)cc2)N1C1CCCCC1 | 1.54
3 | COCCCNC(=O)[C@@]1(c2ccc([N+](=O)[O-])cc2)CC(=O)N(C2CCCCC2)[C@@H]1c1ccc(CO)cc1 | 0.139
4 | C=C(C(=O)CC[C@H](OC(=O)c1ccccc1-c1ccccc1C(=O)O)c1ccc(CO)o1)C(C)C | 1.33
5 | CSCC[C@@H]1NC(=O)CC=C[C@@H](C)COC(=O)[C@H](CCSC)NC(=O)CC=C[C@@H](C)COC1=O | -0.153
6 | CC1=C([C@H](O)CCc2ccccc2)[C@H](CO)[C@@H]2C(=O)N(Cc3ccccc3)C(=O)[C@@H]2C1 | -0.262
7 | CO[C@H]1COC(=O)[C@@H](C)NC(=O)CC=C[C@@H](C)[C@H](OC)COC(=O)CC=C[C@@H]1C | 1.55
8 | CC(C)NC(=O)[C@@]1(Cc2ccccc2I)c2ccccc2C(=O)N(C2CCCCC2)[C@H]1c1ccc(CO)cc1 | 1.53
9 | O=C1O[C@@H](c2ccccc2)[C@@H](c2ccccc2)N2[C@@H](c3ccccc3OCCO)[C@]3(C(=O)Nc4ccc(C#CC5=CCCCC5)cc43)[C@@H](C(=O)O)[C@H]12 | 1.34
10 | O=C1O[C@@H](c2ccccc2)[C@@H](c2ccccc2)N2[C@@H](c3ccc(OCCO)cc3)[C@]3(C(=O)Nc4ccc(C#CCCO)cc43)[C@@H](C(=O)N3CCN(c4ncccn4)CC3)[C@H]12 | 1.54
11 | CC(=O)NCCCC[C@@H]1NC(=O)[C@@H]2C[C@H](C(=O)NCCCCCCN(C)C)[C@H](c3ccc(O)cc3)N2C1=O | 1.54
12 | O=C(NCc1ccccc1)[C@@]1(CCS(=O)(=O)c2ccccc2)COC(c2ccc(OCCCO)cc2)=N1 | 1.53
13 | O=C1O[C@@H](c2ccccc2)[C@@H](c2ccccc2)N2[C@@H](c3ccc(O)cc3)[C@]3(C(=O)Nc4ccccc43)[C@@H](C(=O)N3CCN(c4ncccn4)CC3)[C@H]12 | 1.29
14 | COc1ccc(C(O)C2C=CC3C(=O)N(C)C(=O)C3N2N2CCCCC2)cc1OCc1ccccc1 (stereo not drawn) | 0.922
15 | COc1cc([C@@H]2N[C@H](C(=O)O)Cc3c2[nH]c2ccccc32)cc(OC)c1OC | -0.504
16 | COCCOC(=O)N1C(=O)[C@@]2(c3cc(C#CC4=CCCCC4)ccc31)[C@H](C(=O)NC[C@H](O)c1ccccc1)[C@H]1C(=O)O[C@H](c3ccccc3)[C@H](c3ccccc3)N1[C@@H]2c1ccccc1OCCO | 1.56
17 | COc1ccc(CCNC(=O)[C@@]2(c3ccc([N+](=O)[O-])cc3)CC(=O)N(C(C)C)[C@@H]2c2ccc(CO)cc2)cc1 | -0.383
18 | CC(=O)NCCCC[C@@H]1NC(=O)[C@H]2C[C@@H](C(=O)NCCCCCCN(C)C)[C@@H](c3ccc(O)cc3)N2C1=O | 1.54
19 | NC(=O)NCC#Cc1ccc2c(c1)[C@]1(C(=O)N2)[C@H](c2ccccc2OCCO)N2[C@H](c3ccccc3)[C@H](c3ccccc3)OC(=O)[C@H]2[C@@H]1C(=O)N1CCN(c2ncccn2)CC1 | 1.54
20 | CO[C@H]1COC(=O)CC=C[C@H](C)[C@@H](OC)COC(=O)CC=C[C@@H]1C | 0.656
21 | CN(C)C(=O)[C@@]1(Cc2ccccc2N=[N+]=[N-])N=C(c2ccc(OCCCO)cc2)O[C@H]1c1ccccc1CN=[N+]=[N-] | 1.56
22 | O=C(CS)NCCCCCNC(=O)[C@H]1C[C@H]2C(=O)N3CCC[C@H]3C(=O)N2[C@H]1c1ccc(O)cc1 | -0.183
23 | Cc1ccccc1C(O)C1C=CC2C(=O)N(c3ccccc3)C(=O)C2N1Nc1ccc(C#N)cc1 (stereo not drawn) | 1.51
24 | COC(=O)[C@@]1(Cc2ccccc2N=[N+]=[N-])N=C(c2ccc(OCCCO)cc2)O[C@H]1c1ccccc1CN=[N+]=[N-] | 1.41
25 | CCCCCCc1nc(C2CC2)c(C)c2c1[Si](C(C)C)(C(C)C)OC2 | -1.09
26 | C[N+](C)(C)CCCC[C@@H]1NC(=O)[C@H]2C[C@@H](C(=O)NCc3ccc(F)cc3)[C@@H](c3cccc(OCCO)c3)N2C1=O | 1.47
27 | CCCNC(=O)[C@@H]1c2ccccc2C(=O)N(Cc2cc(F)cc(C(F)(F)F)c2)[C@H]1c1ccc(CO)cc1 | 1.54
28 | C#CCCCON=C1C[C@@H](O)[C@@H](O)[C@@H]2[C@@H]3C(=O)N(Cc4ccc5c(c4)OCO5)C(=O)[C@@H]3CC[C@H]12 | 1.01
